Assay [1] can be described thus: small molecules captured by biotinylated probe aFSTL3 – biochemical, small-molecule microarray, fluorescence 635/667, stem cell growth factor project, primary screen (AID 1064).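 Note: measures binding of the biotinylated anti-FSTL3 antibody to printed compounds.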 Particulars: higher = more signal.
The nature of assay [2]: binders from COS7 lysate, DM2A8 probe, primary screen, torsin A project, cell lysate, small-molecule microarray, fluorescence 635/667 (AID 1065). Particulars: higher = more signal, COS7 lysate expressing mutant human TOR1A.
The nature of assay [3]: small molecules captured by biotinylated probe aFGF2 – biochemical, small-molecule microarray, fluorescence 635/667, stem cell growth factor project, primary screen (AID 1067).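 Note: measures binding of biotinylated aFGF2 protein to printed compounds on slides; z-score merges feature fluorescence and signal-to-noise across triplicate slides.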 The settings on record: higher = more signal.
Assay [4] can be described thus: small molecules captured by biotinylated probe aFGF10 – biochemical, small-molecule microarray, fluorescence 635/667, stem cell growth factor project, primary screen (AID 1071).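 Note: score merges 667 nm spot intensity and signal to noise from triplicate slides.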 The settings on record: higher = more signal.
The target in assay [5] is Neurogenic locus notch homolog protein 2 (Homo sapiens) (UniProt Q04721). Description: small molecules binding Notch2 protein – biochemical, small-molecule microarray, 635 nm fluorescence, stem cell growth factors, primary screen (AID 1073). Particulars: higher = more signal.
Assay [6] has as its target Pro-neuregulin-1, membrane-bound isoform (Homo sapiens) (UniProt Q02297). Description: small molecules binding neuregulin-1 protein – biochemical, small-molecule microarray, fluorescence 635/667, psychiatric disease protein project, primary screen (AID 1075).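 Note: score combines 667 nm spot fluorescence with signal to noise.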 The settings on record: NRG1 binding, 635 nm fluorescence, higher = more signal.
The test system of assay [7] is Neuregulin-1 EGF-like domain. Nature of the assay: small molecules binding NRG1 EGF domain – biochemical, small-molecule microarray, 635 nm fluorescence, primary screen (AID 1081).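 Note: binding of the protein to compounds printed on small-molecule microarray slides.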 The settings on record: higher = more signal.
A short description of assay [8]: FRG1 expression reporter modulators in myotubes – cell-based, C2C12 myotubes, firefly/Renilla luciferase, luminescence, FRG1 inhibition for FSHD, primary screen (AID 1084). The settings on record: FRG1 promoter luciferase, higher = more signal, called active from +8 up or from −8 down.
A short description of assay [9]: small molecules captured by biotinylated probe aFST – biochemical, small-molecule microarray, fluorescence 635/667, stem cell growth factor project, primary screen (AID 1086).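 Note: score merges 667 nm fluorescence with signal-to-noise of each printed compound spot.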 Particulars: higher = more signal.
A short description of assay [10]: binders of probe aHhip on microarray, primary screen, stem cell growth factor project, biochemical, small-molecule microarray, fluorescence 635/667 (AID 1087).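 Note: score merges spot fluorescence at 667nm with spot signal to noise ratio.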 Particulars: higher = more signal.
In assay [11] the test system is PRMT1 (protein arginine N-methyltransferase 1). Description: small molecules binding arginine methyltransferase PRMT1 – biochemical, small-molecule microarray, 635 nm fluorescence, primary screen (AID 1088).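 Note: binding of Prmt1 protein to compounds spotted on small-molecule microarray slides.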 Particulars: higher = more signal.
Assay [12] in a line: growth effects on S. cerevisiae YJM789 – YJM789 clinical isolate, OD600, 24 h, basal, primary screen (AID 1089).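 Note: growth of clinical yeast isolate S. cerevisiae YJM 789 seeded 1000 cells per well; test concentration not given here.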 Particulars: higher = more signal, called active from +8 up or from −8 down.
A short description of assay [13]: S. pombe growth modifiers, basal conditions – strain 972, OD600, 24 h, no modulator, primary screen (AID 1090).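 Note: basal condition with compound alone and no growth modifier present; test concentration not given here.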 The settings on record: S. pombe 972 growth, higher = more signal, called active from +8 up or from −8 down.
Assay [14] can be described thus: budding yeast growth modifiers under rapamycin – strain BY4716, OD600, 96 h, primary screen (AID 1091). Note: test concentration not given here. Particulars: S. cerevisiae BY4716 + rapamycin, higher = more signal, called active from +8 up or from −8 down.
Assay [15] addresses Torsin-1A-interacting protein 2 (Homo sapiens) (UniProt Q8NFQ8). Nature of the assay: small molecules binding lysate-expressed LULL1 – cell lysate, human LULL1 lysate, 635/667 nm fluorescence, primary screen (AID 1092).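 Note: probe is lysate of COS7 cells overexpressing human LULL1; score merges per-feature 667 nm fluorescence with signal-to-noise.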 Particulars: small-molecule microarray, hLULL1 lysate binding, 635 nm fluorescence; higher = more signal.
Assay [16] can be described thus: optical density change of DRC41 E. coli – strain DRC41, OD650, 24 h, E. coli filamentation project, primary screen (AID 1093).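 Note: MC1000 strain lacking acrAB efflux and sulA so SOS filamentation is blocked; test concentration not given here.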 The settings on record: E. coli DRC41 growth, higher = more signal, called active from +8 up or from −8 down.
A short description of assay [17]: probe aLefty2 binding to arrayed compounds – biochemical, biotinylated probe, 635/667 nm fluorescence, primary screen (AID 1094).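 Note: score merges spot fluorescence near 667 nm with spot signal-to-noise ratio.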 Particulars: small-molecule microarray, higher = more signal.
Assay [18] relates to Noggin (protein binding on small-molecule microarray). Nature of the assay: small molecules binding Noggin protein – biochemical, 635/667 nm fluorescence, primary screen (AID 1095).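 Note: score merges 667 nm feature fluorescence with signal to noise over triplicate slides.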 The settings on record: 635 nm fluorescence, higher = more signal.
For assay [19], the target named is Neurogenic locus notch homolog protein 3 (Homo sapiens) (UniProt Q9UM47). Nature of the assay: small molecules binding NOTCH3 protein – biochemical, 635/667 nm fluorescence, primary screen (AID 1096). The settings on record: small-molecule microarray, 635 nm fluorescence, higher = more signal.
The nature of assay [20]: probe aEGFR binding to arrayed compounds – biochemical, biotinylated probe, 635/667 nm fluorescence, primary screen (AID 1097).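 Note: probe is a biotinylated anti-EGFR antibody binding compounds printed on slides; score combines fluorescence near 667 nm and signal to noise of each spot.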 The settings on record: small-molecule microarray, higher = more signal.

Activity calls are given as the source filed them.

Chain of Pro-neuregulin-1, membrane-bound isoform (Homo sapiens) (Q02297 whole entry, looked up, the tested form may be a part, canonical isoform): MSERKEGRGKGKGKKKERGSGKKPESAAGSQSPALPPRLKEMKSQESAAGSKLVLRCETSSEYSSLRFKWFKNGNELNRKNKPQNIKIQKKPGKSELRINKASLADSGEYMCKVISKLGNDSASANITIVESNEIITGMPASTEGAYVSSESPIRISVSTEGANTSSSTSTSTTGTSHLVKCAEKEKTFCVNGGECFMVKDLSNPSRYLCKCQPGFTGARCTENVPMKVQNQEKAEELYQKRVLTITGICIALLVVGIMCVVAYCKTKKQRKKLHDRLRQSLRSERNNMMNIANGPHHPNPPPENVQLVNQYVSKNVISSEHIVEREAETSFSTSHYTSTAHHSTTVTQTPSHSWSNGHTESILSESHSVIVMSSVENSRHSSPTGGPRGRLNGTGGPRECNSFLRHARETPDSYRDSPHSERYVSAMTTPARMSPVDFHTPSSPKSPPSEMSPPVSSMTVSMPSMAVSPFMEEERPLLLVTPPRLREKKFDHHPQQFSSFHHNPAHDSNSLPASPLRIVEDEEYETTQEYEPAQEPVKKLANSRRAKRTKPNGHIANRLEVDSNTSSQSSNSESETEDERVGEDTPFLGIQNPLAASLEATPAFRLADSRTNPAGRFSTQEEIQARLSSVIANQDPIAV
Chain of Neurogenic locus notch homolog protein 3 (Homo sapiens) (Q9UM47 whole entry, looked up): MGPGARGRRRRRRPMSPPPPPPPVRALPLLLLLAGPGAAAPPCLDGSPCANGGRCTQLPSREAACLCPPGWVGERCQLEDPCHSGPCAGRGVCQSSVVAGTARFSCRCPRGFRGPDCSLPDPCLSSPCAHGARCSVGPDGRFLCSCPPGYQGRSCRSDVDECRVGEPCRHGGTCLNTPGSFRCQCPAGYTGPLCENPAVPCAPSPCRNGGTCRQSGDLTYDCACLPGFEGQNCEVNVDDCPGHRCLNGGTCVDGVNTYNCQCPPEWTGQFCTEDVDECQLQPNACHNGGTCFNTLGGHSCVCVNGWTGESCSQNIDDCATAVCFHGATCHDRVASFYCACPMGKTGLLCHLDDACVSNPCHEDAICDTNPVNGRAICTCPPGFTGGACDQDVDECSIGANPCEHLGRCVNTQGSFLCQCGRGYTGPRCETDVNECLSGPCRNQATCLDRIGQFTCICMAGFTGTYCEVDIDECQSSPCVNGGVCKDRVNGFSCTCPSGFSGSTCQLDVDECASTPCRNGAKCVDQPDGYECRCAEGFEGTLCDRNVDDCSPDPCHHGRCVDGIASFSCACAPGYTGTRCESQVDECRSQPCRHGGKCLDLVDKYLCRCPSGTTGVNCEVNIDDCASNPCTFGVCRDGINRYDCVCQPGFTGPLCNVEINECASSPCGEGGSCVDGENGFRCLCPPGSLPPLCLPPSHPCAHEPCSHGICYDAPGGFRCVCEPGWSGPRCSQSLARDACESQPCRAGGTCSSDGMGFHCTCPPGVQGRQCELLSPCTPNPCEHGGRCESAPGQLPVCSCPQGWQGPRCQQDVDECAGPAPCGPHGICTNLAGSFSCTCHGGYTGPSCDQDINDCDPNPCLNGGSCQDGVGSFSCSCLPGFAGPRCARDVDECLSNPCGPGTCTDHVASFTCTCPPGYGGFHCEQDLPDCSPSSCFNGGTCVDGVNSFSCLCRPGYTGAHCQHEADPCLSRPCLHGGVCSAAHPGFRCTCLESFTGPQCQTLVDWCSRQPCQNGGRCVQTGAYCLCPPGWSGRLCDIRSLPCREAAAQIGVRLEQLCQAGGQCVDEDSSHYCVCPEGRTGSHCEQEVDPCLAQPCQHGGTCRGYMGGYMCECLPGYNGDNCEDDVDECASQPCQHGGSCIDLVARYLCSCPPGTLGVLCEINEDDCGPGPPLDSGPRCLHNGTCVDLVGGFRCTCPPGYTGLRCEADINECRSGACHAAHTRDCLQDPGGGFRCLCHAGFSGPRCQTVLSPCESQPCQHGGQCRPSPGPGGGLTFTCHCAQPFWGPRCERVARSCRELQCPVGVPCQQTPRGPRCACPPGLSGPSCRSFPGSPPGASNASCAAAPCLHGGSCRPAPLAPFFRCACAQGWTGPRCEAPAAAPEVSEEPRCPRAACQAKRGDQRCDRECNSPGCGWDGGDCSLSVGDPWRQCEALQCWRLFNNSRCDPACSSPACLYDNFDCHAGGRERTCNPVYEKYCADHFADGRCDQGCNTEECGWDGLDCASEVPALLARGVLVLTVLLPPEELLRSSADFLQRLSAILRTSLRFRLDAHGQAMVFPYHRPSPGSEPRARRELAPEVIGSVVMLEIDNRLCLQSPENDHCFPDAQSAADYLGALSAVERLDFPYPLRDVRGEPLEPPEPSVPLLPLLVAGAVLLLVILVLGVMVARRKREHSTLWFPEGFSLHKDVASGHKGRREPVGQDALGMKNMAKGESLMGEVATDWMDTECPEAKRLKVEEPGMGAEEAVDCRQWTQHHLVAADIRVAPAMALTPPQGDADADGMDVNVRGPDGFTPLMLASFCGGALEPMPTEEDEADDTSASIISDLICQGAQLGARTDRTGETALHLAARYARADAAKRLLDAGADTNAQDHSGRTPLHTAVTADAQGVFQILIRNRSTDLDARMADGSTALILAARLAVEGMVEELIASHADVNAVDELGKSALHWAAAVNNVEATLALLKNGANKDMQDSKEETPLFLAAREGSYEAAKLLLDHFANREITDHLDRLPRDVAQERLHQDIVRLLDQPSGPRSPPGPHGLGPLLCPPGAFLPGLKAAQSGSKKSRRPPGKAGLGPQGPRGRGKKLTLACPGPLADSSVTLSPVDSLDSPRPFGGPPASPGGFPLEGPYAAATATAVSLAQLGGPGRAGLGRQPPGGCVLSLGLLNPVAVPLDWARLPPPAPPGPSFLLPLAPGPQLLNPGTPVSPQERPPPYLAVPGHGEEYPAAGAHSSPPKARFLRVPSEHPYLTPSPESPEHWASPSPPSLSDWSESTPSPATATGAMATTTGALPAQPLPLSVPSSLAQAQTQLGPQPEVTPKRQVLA
Chain of Torsin-1A-interacting protein 2 (Homo sapiens) (Q8NFQ8 whole entry, looked up): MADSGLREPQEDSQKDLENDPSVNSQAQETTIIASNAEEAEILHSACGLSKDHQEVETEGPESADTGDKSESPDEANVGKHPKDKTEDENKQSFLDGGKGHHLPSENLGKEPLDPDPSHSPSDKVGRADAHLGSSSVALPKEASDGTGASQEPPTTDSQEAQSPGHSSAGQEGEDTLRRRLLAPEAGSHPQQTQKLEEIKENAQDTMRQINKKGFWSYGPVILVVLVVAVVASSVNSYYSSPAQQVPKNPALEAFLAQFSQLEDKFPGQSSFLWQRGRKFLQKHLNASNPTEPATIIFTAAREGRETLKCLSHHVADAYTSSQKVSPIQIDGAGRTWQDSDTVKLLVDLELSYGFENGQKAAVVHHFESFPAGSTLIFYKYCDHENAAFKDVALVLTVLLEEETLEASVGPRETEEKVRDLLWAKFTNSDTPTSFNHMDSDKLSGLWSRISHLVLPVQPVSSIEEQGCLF

On to `CC(C)C(CO)N1C(=O)[C@@H]2[C@H]3C(=O)OCC=C[C@H]3OC23C=CCN(C(C)C)C(=O)[C@@H]13` (stereo not given in full), for which the composite z-score in assay [1] is -0.25; in [2] it was -0.615; in assay [3], -0.187; in assay [4], -0.271; in assay [5], -0.142; in assay [6], 0.814. For the same compound, the composite z-score in assay [7] is -0.677; in [9], -0.422; in [10] it was -0.374; in assay [11], 0.261; in assay [15] it was 1.4; in assay [17], -0.273. The composite z-score in [18] was 0.503; in assay [19] it was 0.51; in assay [20], -0.194. The z-score in assay [8] was -0.724 (inactive); in assay [12], 0.58 (inactive); in assay [13] it was 0.38 (inactive); in assay [14] it was 0.136 (inactive); in assay [16] it was 1.99 (inactive).
For `CN1C(=O)C2C=CC(C(O)c3ccc(-c4ccccc4)s3)N(N(c3ccccc3)c3ccccc3)C2C1=O` (stereo not given), the composite z-score is 0.415 in assay [1]; -0.235 in [2]; 0.0034 in assay [3]; 0.199 in [4]; 1.15 in [5]; 0.782 in assay [6]. The composite z-score was 0.949 in assay [7]; 0.422 in [9]; 0.248 in [10]; 0.668 in assay [11]; 1.93 in [15]; 0.164 in assay [17]. Further, the composite z-score in assay [18] was -0.132; in [19] it was 1.12; in assay [20], -0.0003. The z-score was 0.685 (inactive) in assay [8]; 0.187 (inactive) in assay [12]; 0.947 (inactive) in assay [13]; 1.33 (inactive) in [14]; -0.422 (inactive) in assay [16].
Regarding `O=C(NCc1ccccc1)[C@@]1(Cc2ccccc2)N=C(c2ccc(OCCCO)cc2)O[C@H]1c1ccccc1`, the composite z-score worked out at 0.398 in assay [1]; 1.92 in assay [2]; 0.0557 in assay [3]; 0.177 in [4]; 1.56 in assay [5]; 1.76 in assay [6]. Also, the composite z-score was 1.05 in [7]; 1.07 in assay [9]; -0.201 in assay [10]; 0.982 in assay [11]; 3.39 in [15]; 0.126 in [17]. Further, the composite z-score is -0.595 in [18], 0.642 in [19] and 0.0357 in [20]. In addition, the z-score in assay [8] is -2.23 (inactive); in [12] it was 0.46 (inactive); in assay [13] it was -0.666 (inactive); in assay [14] it was 23.2 (active); in assay [16] it was 0.842 (inactive).
On to `COc1ccc(C(=O)Nc2ccc(CN3C(=O)[C@@]4(O[C@@H](CCO)[C@H]([Si](C)(C)c5ccc(OC)cc5)[C@H]4C)c4ccccc43)cc2)cc1`, for which the composite z-score was -0.0338 in [1]; 0.623 in assay [2]; -0.113 in [3]; 0.187 in assay [4]; 0.912 in [5]; 1.22 in assay [6]. Moreover, the composite z-score in assay [7] is 1.1; in assay [9], 0.25; in [10] it was -0.0645; in [11], 1.54; in [15], 1.4; in assay [17], 0.0217. Besides, the composite z-score in assay [18] is 1.49; in assay [19], 1.08; in [20], -0.0774. Also, the z-score in assay [8] is -3.12 (inactive); in assay [12], -0.81 (inactive); in assay [13] it was -7.92 (inactive); in assay [14], 0.495 (inactive); in [16], 0.0243 (inactive).
Consider `C=CC[C@@]1(C(=O)NCc2ccccc2)N=C(c2ccc(OCCCO)cc2)O[C@@H]1c1ccccc1N=[N+]=[N-]`, for which the composite z-score came out at 0.127 in assay [1]; 0.852 in assay [2]; 0.071 in assay [3]; 0.942 in [4]; 1.44 in assay [5]; 1.74 in assay [6]. For the same compound, the composite z-score in [7] worked out at 1.27; in assay [9], 1.31; in assay [10] it was 0.111; in assay [11] it was 1.54; in [15], 3.55; in [17] it was 0.252. Besides, the composite z-score turned out to be 0.8 in assay [18], 1.09 in assay [19] and 0.006 in [20]. In addition, the z-score in assay [8] is 0.206 (inactive); in assay [12], 0.158 (inactive); in [13], 0.178 (inactive); in assay [14], 2.21 (inactive); in assay [16], 0.266 (inactive).
